This is an account of results in PubChem BioAssay AID1822 (The Scripps Research Institute Molecular Screening Center, 2009).

Among all 290,000 compounds or so, about 3,500 (1.2%) were called active. This is one part of a sample in which actives are shown more often than they occur. Values without a mark were called inactive.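 How the source made its calls: active means inhibition above the campaign mean inhibition over all tested compounds plus 3 SD (cut at about 28% in these data); inactive means the rest.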

This experiment has as its system M18 aspartyl aminopeptidase (Plasmodium falciparum 3D7). Nature of the experiment: inhibition of P. falciparum M18 aminopeptidase – biochemical, QFRET, recombinant enzyme, primary screen (AID 1822).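 Further: 0% = plate median of test compound wells and 100% = 2 mM ZnCl2.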 The following applies: recombinant PfM18AAP, H-Glu-NHMec fluorogenic cleavage; at 7.35 µM; active compounds read high.
Turning to `COc1cccc(CC(=O)Nc2nc(-c3ccc(OC)c(OC)c3)cs2)c1`, the inhibition is -8.12%. For `CC(=O)N1c2ccc(S(=O)(=O)N3CCC(C(=O)NC4CCCCC4C)CC3)cc2CC1C` (configuration not stated) the value was 17.8%; for `O=C(O)CCn1c(O)c(C=C2N=c3ccccc3=N2)sc1=S`, 37.6% (active); for `O=S(=O)(NC1CC1)c1ccc(F)c(F)c1`, -0.16%. In the case of `CN(C(=O)CSc1nnc(-c2n[nH]c3ccccc23)o1)c1ccccc1` it was -5.28%. In the case of `Cc1cc(=O)[nH]c(SCC(N)=O)c1C#N` it was 6.8%; in that of `C=CCNC(=O)c1ccccc1SCc1c(C)noc1C`, -1.38%; in that of `COc1ccc(C)cc1Nc1nc(C)nc2c1oc1ccccc12`, 2.6%. For `C=CCn1c(Cn2nnc3ccccc32)nnc1SCC(=O)N/N=C/c1cc(Br)cc(OC)c1O`, the inhibition was 28.3% (active). On to `c1ccc2c(c1)OCC(c1nn3cnnc3s1)O2` (configuration not stated), for which the inhibition is 55.2% (active).

As for `COc1cccc(OCc2nnc3n2N=C(c2ccccc2)C(CC(=O)O)S3)c1` (configuration not stated), the inhibition was 3.81%. On to `CCc1[nH]nc(C(=O)N2CCCC(CO)(Cc3ccc(F)cc3F)C2)c1C` (configuration not stated), for which the inhibition was -13.6%.

Turning to `CC(C)(C)c1ccc(C(CC(=O)O)NS(=O)(=O)Cc2ccccc2)cc1` (configuration not stated), the inhibition is -3.96%.

Take `CC(=O)N(C)c1ccc(NC(=O)C(F)(F)F)cc1`: the inhibition was -1.27%. For `CCn1nc(C)c(CNC(=O)C2CCC(=O)N(Cc3cccc(F)c3)C2)c1C` (configuration not stated) the value was -1.99%; for `OCCNc1nc2ccccc2n1-c1ncnc2sc3c(c12)CCC3`, -6.82%. In the case of `CCOc1ccc(CCNC(=O)CCc2nnc3ccc(N4CCCC4)nn23)cc1OCC` it was -5.76%; in that of `CCOC(=O)c1c(C)[nH]c(C)c1S(=O)(=O)NCCCc1ccco1`, -16.1%. For `O=[N+]([O-])c1cccc(S(=O)(=O)NCc2ccccn2)c1` the value was -8.77%. As to `COc1ccc(Cl)cc1NC(=O)CCS(=O)(=O)c1ccc(Br)cc1`, the inhibition is -8.04%.

On to `CC(=O)N1CCOc2ccc(S(=O)(=O)N3CCN(c4cccc(C(F)(F)F)c4)CC3)cc21`, for which the inhibition was -2.98%. Regarding `CN(C)S(=O)(=O)c1cccc(NC(=S)N/N=C/C(=O)c2ccccc2)c1`, the inhibition was 29.6% (active). As for `Cc1onc(C(=O)Nc2ccc3c(c2)OCO3)c1[N+](=O)[O-]`, the inhibition was -1.41%. For `O=C(NCCCn1ccnc1)c1cc(-c2ccccc2)on1` the value was -9.41%. In the case of `COc1cccc(/C=N/Nc2cc(C)nc(-c3ccccc3O)n2)c1O` it was 52.7% (active); in that of `S=c1[nH]nc(-c2ccco2)n1/N=C/c1ccc(Br)s1`, 28% (active); in that of `Cc1cnc(NC(=O)CSc2nnc(C)s2)s1`, -8.35%. `Cc1cccc([C@@H]2[C@@H]3C(=O)N(C)C(=O)[C@@H]3[C@@H]3C(=O)Nc4ccccc4C(=O)N23)c1`: the inhibition was -3.83%.

For the compound `COc1cc(C)c(C)cc1S(=O)(=O)N1CCCc2ccccc21`, the inhibition is -5.85%. In the case of `O=S(=O)(c1ccc(Cl)cc1)c1nc(-c2ccccc2F)oc1NCCN1CCOCC1` it was 1.96%; in that of `O=C(CN(Cc1ccccc1)C(=O)CCC(=O)Nc1ccccn1)NCCc1ccccc1`, 0.21%; in that of `CC(C(=O)Nc1ccc(O)c(C(=O)O)c1)N1C(=O)/C(=C/c2cccs2)SC1=S` (configuration not stated), 30.4% (active).
